± gives the standard deviation. In all, about 5,500 sequences were measured (“pre-steady-state target cleavage rate”: median about 0.1, highest 2% from about 0.64 on). The full list was thinned out, with the highest values kept by preference.

The test system of this test is MIWI (PIWIL1) piRISC loaded with piRNA #2 (30 nt). Description: pre-steady-state target cleavage rate (min^-1); MIWI and MILI are mouse PIWI proteins and EfPiwi is from a freshwater sponge; tags in brackets are library labels; higher = faster piRNA-guided slicing of the target. Conditions: guide: piRNA #2 5'p-UUAGGUAACCCAGUAGAUCCAGAGGAAUUC; auxiliary factor: 500 nM mouse GTSF1. The gist of the method: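 The pre-steady-state cleavage rate was obtained by Cleave-'n-Seq with a burst-and-steady-state fit. A transcribed, DNA-blocked target RNA library (0.1 nM) was mixed with 1 nM active affinity-purified piRISC carrying one synthetic guide, with or without 500 nM GTSF1 partner protein, in HEPES–potassium acetate buffer at 33 °C for 0–8 or 0–960 min. Uncleaved targets were sequenced and normalised to depth and to weakly complementary targets, with three trials pooled and k3 capped at 0.0001 min^-1.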
Regarding GAAUUCCUCUGGAUCUACUGGGUUACCAUAA, the “pre-steady-state target cleavage rate” value was determined as 0.383 ± 0.049.
To CAAUUCCUCUGGAUCCUACUGGGUUACCUAA belongs 0.29 ± 0.055.
To CUUAAGGACUGGAUCUACUGGGUUACCGUAA belongs 0.0402 ± 0.032.
Take GAAUUCCUCUGGAUCUGCUGGGUUACCUAA: the “pre-steady-state target cleavage rate” value was 0.213 ± 0.044.
Next, CUUAACCCUGGAUCUACUGGGUUACCUAA: 0.326 ± 0.033; CUAUUCCUCUGGAUCUACUGGAGUUACCUAA: 0.00422 ± 0.0041.
As for CAAAAGCUCUGGAUCUACUGGGUUACCUAA, the “pre-steady-state target cleavage rate” value is 0.105 ± 0.025.
Next, CUUAUCCUCUCGUUCUACUGGGUUACCUAA: 0.41 ± 0.039.
To CUUAAGCUCUCGAUCUACAGGGUUACCUAA belongs 0.185 ± 0.012; to CUUAAGGAGUGGAUCUACUGGGUUACCAUA, 0.0428 ± 0.015; to CUUAAGGUCAGGAUCUACUGGGUAACCUAA, 0.00869 ± 0.0069.
For GAAUUCCUCUGGAUCUACUGCGUUACCUAA, the “pre-steady-state target cleavage rate” value was found to be 0.469 ± 0.056.
With CUAUUCCUCCGGAUCUACUGGGUUACCUAA, the “pre-steady-state target cleavage rate” value turned out to be 0.697 ± 0.12.
To CAAUUCCUCUGAUCUACUGGGUUACCUAA belongs 0.528 ± 0.061.
To CUUAACCUGUGGAUCUACUGGGUAACCUAA belongs 0.0751 ± 0.013.
To CUAUUCCUCUGGAUCUACUGGGUUACAUAA belongs 0.739 ± 0.051.
For the sequence CUUAACCUCUGGAUCUAGUCGGUUACCUAA, the “pre-steady-state target cleavage rate” value amounted to 0.0063 ± 0.0049.
To CUUAUCCUCUGGAUCUACUCCGUUACCUAA belongs 0.021 ± 0.009; to CAAUUCCUCUGGAUAUACUGGGUUACCUAA, 0.724 ± 0.043; to CUUAUCCUCUGGAUAUACUGGGUUACCUAA, 0.688 ± 0.052.
To GAAUUCCUCUAGGAUCUACUGGGUUACCUAA belongs 0.348 ± 0.074.
To CUUAAGGACAGCAUCUACUGGGUUACCUAA belongs 0.00648 ± 0.0035.
Turning to CAAUACCUCUGGAUCUACUGCGUUACCUAA, the “pre-steady-state target cleavage rate” value worked out at 0.488 ± 0.063.
To CUUUUCCUCAGGAUCUACUGGGUUACCUAA belongs 0.578 ± 0.054; to CUUAAGGUCUGGAUCUUCUGGGUAACCUAA, 0.0193 ± 0.011; to GAAUUCCUCUGGAUCUACUGUGGUUACCUAA, 0.00388 ± 0.0038.
To CAUAACCUCUGGAUCUACUGGGUUACCUAA belongs 0.234 ± 0.033; to CAAUUCCUCUGGAUCUACUGUGUUACCUAA, 0.751 ± 0.075.
Next, GAUUUCCUCAGGAUCUACUGGGUUACCUAA: 0.459 ± 0.046; CUUAACCUCUGGAUCUACUGUGUUACCUAA: 0.597 ± 0.045; CUUAAGCUCAGGAUCUACAGGGUUACCUAA: 0.081 ± 0.014.
In the case of CAAUUCCUCUCGGAUCUACUGGGUUACCUAA, the “pre-steady-state target cleavage rate” value was found to be 0.506 ± 0.065.
Next, CUUAAGGUCUGGAUGUACUGGCUUACCUAA: 0.0442 ± 0.028; CUUAUCCUCUCGAUCUACUGGGUUACCAAA: 0.542 ± 0.041; CAAUUCCUCGGAUCUACUGGGUUACCUAA: 0.47 ± 0.087.
Next, CUUAAGGAGACCUUCUACAGCGUUACCUAA: 0.00566 ± 0.0029.
Next, GUAUUCCUCUCGAUCUACUGGGUUACCUAA: 0.193 ± 0.044; CAAUUCCUCUAGGAUCUACUGGGUUACCUAA: 0.434 ± 0.048.
As for CAAUUCCUCUCGAUCAACUGGGUUACCUAA, the “pre-steady-state target cleavage rate” value is 0.721 ± 0.053.
To CAAUUCCUCUGGAUCUACUGGGUUACCAAA belongs 0.509 ± 0.068.
Consider CUUUUCCUCUGGAUCAACUGGGUUUCCUAA, for which the “pre-steady-state target cleavage rate” value came to 0.165 ± 0.034.
Turning to CUUAAGGUCUGGAUCUUCUGGGAUACCUAA, the “pre-steady-state target cleavage rate” value turned out to be 0.0453 ± 0.017.
Next, GAAUUCCUCUGGAUCUACUGUGUUACCUAA: 0.673 ± 0.06; GAAUUCCUCUGGCAUCUACUGGGUUACCUAA: 0.667 ± 0.17.
To CAAUUCCUCUCGUUCUACUGGGUUACCUAA belongs 0.82 ± 0.071.
On to CUUUUCCUCUGGUUCUACUGGGUUACCUAA, for which the “pre-steady-state target cleavage rate” value stood at 0.621 ± 0.042.
To CUUAAGCAGAGGAUCUACUGGGUUACCUAA belongs 0.0315 ± 0.0087; to CUUUUCCUCUGGAUCUAGAGGGUUACCUAA, 0.022 ± 0.0052; to CAAUUCCUCUGGAUCUACAGGGUUUCCUAA, 0.178 ± 0.026.
To CUUUUCCUCUGGAUCUACUGGGUUACGUAA belongs 0.664 ± 0.034; to CUUAUCCUCUGGAUCUACAGGGUUACCAAA, 0.237 ± 0.03; to CAAUUCCUCUGGUUCUACUGGGUAACCUAA, 0.162 ± 0.032.
Next, CUUUUCCUCUGGAUAUACUGGGUUACCUAA: 0.628 ± 0.04.
Turning to CUAUUCCUCUGGAUCUACUGGGUUACCAUAA, the “pre-steady-state target cleavage rate” value was 0.553 ± 0.069.
Next, CAAUUCCUCUGGAUGUACUGGGUUACCUAA: 0.578 ± 0.054; CUUAUCCUCUGGAUCUACUGGGUUACGUUA: 0.469 ± 0.07; CUUAUCCUCUGCAUCUACUGCGUUACCUAA: 0.377 ± 0.032.
To GAAUUCCUCUGGAACUAGUGGGUUACCUAA belongs 0.221 ± 0.027; to CAAUUCCUCUGCUUCUACUGGGUUACCUAA, 0.653 ± 0.056; to CUAUUCCUCUGGAACUACUGGGUUUCCUAA, 0.337 ± 0.12.
Turning to GAAUUCCUCUGGAUCUUCUGGGUUACCUAA, the “pre-steady-state target cleavage rate” value came out at 0.274 ± 0.047.
To CUUAUCGUCUGGAUCUACUGGGUUACCUUA belongs 0.295 ± 0.066; to CUAUUCCUGUGGAUCUACUGGGUUACGUAA, 0.47 ± 0.052.
To CUAUUCGUCUGGAUCUACUGGGUUACCAAA belongs 0.36 ± 0.064; to CAAUUGCUCUGGAUCUACUGGGUUACGUAA, 0.536 ± 0.067.
In the case of CUUAAGGAGUGGAUCUACUGGGUUGCCUAA, the “pre-steady-state target cleavage rate” value was found to be 0.0417 ± 0.011.
Next, CUUAUCCUCUGGAUACUACUGGGUUACCUAA: 0.419 ± 0.059; CAAAUCCUCUGGUUCUACUGGGUUACCUAA: 0.79 ± 0.044.
CUUUUCCUCUGGAUCUACUGGGUUACGUUA: the “pre-steady-state target cleavage rate” value worked out at 0.374 ± 0.044.
Next, CAAUUCCUCUGGAACUACUGGGUUACGUAA: 0.517 ± 0.048.
On to CUUAUCCUCUCGAUCUACUGCGUUACCUAA, for which the “pre-steady-state target cleavage rate” value was found to be 0.636 ± 0.048.
Consider GAAUUCCUCUGGUUCUACUGGGUUACCUUA, for which the “pre-steady-state target cleavage rate” value turned out to be 0.427 ± 0.064.
In the case of CUUAUCCUCUGGAUCUUCUGGGUAACCUAA, the “pre-steady-state target cleavage rate” value amounted to 0.0522 ± 0.013.
Next, CUUAUGCUCUGGAUCUACUGGGUUACGUAA: 0.534 ± 0.042.
To GAAUUCCUCCGGAUCUACUGGGUUACCUAA belongs 0.407 ± 0.058; to GAAUUCCUCUGGAACUACUGGGUUACCAAA, 0.233 ± 0.056.
Next, CUUAACCUCUGGAACUACUGGGUUAGCUAA: 0.103 ± 0.016.
Regarding GAAUUCCUCUGAUCUACUGGGUUACCUAA, the “pre-steady-state target cleavage rate” value is 0.454 ± 0.062.
CUAUUCCUCUCGAUCAACUGGGUUACCUAA: the “pre-steady-state target cleavage rate” value was found to be 0.637 ± 0.047.
Next, CUAUUCCUCUGGAUCUACUGAGUUACCUAA: 0.823 ± 0.06.
Next, CAUUUCCUCUGGAUCUACUGGGUUACCUAA: 0.541 ± 0.059; GAAUUCCUCUGCAUCUACUGCGUUACCUAA: 0.591 ± 0.054; GAAUUCCUCUGGAUGUACUGGGUUACCUAA: 0.352 ± 0.045.
To CUUAUCCUCUGGAUCUACUGGGAUACCUAA belongs 0.302 ± 0.039.
Turning to CUUAUCCUCUCCAUCUACUGGGUUACCUAA, the “pre-steady-state target cleavage rate” value was found to be 0.422 ± 0.033.
Next, GAAUUCCUCUCCAUCUACUGGGUUACCUAA: 0.706 ± 0.051; GUAUUCCUCAGGAUCUACUGGGUUACCUAA: 0.0863 ± 0.033.
For CAAUUCCUCUGGAUCUGCUGGGUUACCUAA, the “pre-steady-state target cleavage rate” value worked out at 0.641 ± 0.08.
Next, CUUAUCCUCUGGUUCUACUGCGUUACCUAA: 0.455 ± 0.04; CUUUUCCUCUGGAUCUACUGUGUUACCUAA: 0.751 ± 0.048; CUUAACCUCUGGAUCUACUGGGUUACACUAA: 0.344 ± 0.042.
Take “CUUUUCCUCUGGAUCUACUGGGUUACCUAA [g2:g27:cont:t1A]”: the “pre-steady-state target cleavage rate” value was 0.408 ± 0.057.
Next, CUAUUCCUCUCGGAUCUACUGGGUUACCUAA: 0.575 ± 0.089; GAAUUCCUCUGGAUCUACUGGGUUUCCUAA: 0.27 ± 0.047.

These data come from the supplement of paper PMC10338343.
